# In the library only some 3.5% were active in any assay of this set; here they are far more common.
# FBA Mtb inh: Mtb fructose-bisphosphate aldolase inhibition; purified M. tuberculosis FBA, fluorescence read-out; inhibition, % at 1 µM; 2.3% of 360,000 active; AID 588726;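 note: 0% = vehicle and 100% = reference inhibitor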
# Target sequence (P9WQA3 whole entry, looked up): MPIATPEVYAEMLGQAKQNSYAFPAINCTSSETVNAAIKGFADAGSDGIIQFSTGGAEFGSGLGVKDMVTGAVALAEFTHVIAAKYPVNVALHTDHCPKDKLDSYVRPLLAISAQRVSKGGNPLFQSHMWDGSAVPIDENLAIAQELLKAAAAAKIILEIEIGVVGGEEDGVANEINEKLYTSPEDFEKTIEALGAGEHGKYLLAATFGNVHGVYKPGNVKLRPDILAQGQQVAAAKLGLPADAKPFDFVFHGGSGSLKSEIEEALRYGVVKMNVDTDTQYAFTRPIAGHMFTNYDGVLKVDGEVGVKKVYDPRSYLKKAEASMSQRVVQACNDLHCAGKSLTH
# GDH-TPI counter-1: counter-screen for M. tuberculosis FBA inhibitors: GDH-TPI coupled enzymes. GDH-TPI coupled enzyme counterscreen, NADH absorbance. inhibition, % at 4.8 µM. 1.2% of 360,000 active; in the data active = inhibition above about 30%;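 note: 0% = DMSO wells and 100% = wells lacking the enzyme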
# Mtb UGM inh: blocks M. tuberculosis UGM enzyme; inhibition, % at 10 µM; P9WIQ1; purified UGM, fluorescence polarization probe displacement; 0.06% of 320,000 active; in the data active = inhibition above about 10%, passing the limit was not always enough
# FadD28 FP inh: blocks FadD28 binding to the bisubstrate probe; fluorescence polarization; inhibition, % at 12.5 µM; 0.22% of 360,000 active; AID 588549; in the data active = inhibition above about 8.5%, passing the limit was not always enough
# Rv3671c inh: inhibits the M. tuberculosis serine protease Rv3671c; inhibition, % at 5.96 µM; 0.048% of 320,000 active; in the data active = inhibition above about 38%;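 note: extracellular domain of Rv3671c used as enzyme; 0% = enzyme with DMSO and 100% = no enzyme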
# Mtb hypoxia rep: reduces hypoxia-regulated biosensor signal in M. tuberculosis. 0.1% of 300,000 active. fluorescence inhibition, % (test concentration not listed). AID 1159583. M. tuberculosis hypoxia-regulated fluorescent reporter, fluorescence; in the data active = fluorescence inhibition mostly above about 23%, no sharp cut-off; inactive = mostly below about 17%
# Mtb FBA inh conf: Mtb FBA inhibition, confirmed; shares compounds with FBA Mtb inh; purified M. tuberculosis FBA, fluorescence read-out; inhibition, % at 1 µM; 78% of 5,600 active; AID 651616;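 note: 0% = vehicle wells and 100% = reference inhibitor wells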
# GDH-TPI counter-2: counter-screen for M. tuberculosis FBA inhibitors: GDH-TPI coupled enzyme inhibition; GDH-TPI coupled enzyme counterscreen, fluorescence; 81% of 5,600 active; AID 652141; shares compounds with FBA Mtb inh; inhibition, % at 1 µM; in the data active = inhibition above about 10%
# The depositor's hits bear a star; · = no result shown; + = active, no number. Cut-off read from the data, not from the text of the source, unless noted: active = inhibition above about 27%; inactive = the rest.
SMILES,FBA Mtb inh,GDH-TPI counter-1,Mtb UGM inh,FadD28 FP inh,Rv3671c inh,Mtb hypoxia rep,Mtb FBA inh conf,GDH-TPI counter-2
COCCCN1C(=O)C(=O)C(=C(O)c2ccc(OC)cc2)C1c1cccc(OC)c1 (centres undefined),·,·,·,·,·,9,·,·
CCCCc1cc(=O)oc2cc(C)cc(OCC(=O)N[C@@H](CSCc3ccccc3)C(=O)O)c12,46*,10,-1,-2,-4,·,128*,99*
COc1cc(NS(=O)(=O)c2ccc(N/C=C\C(=O)c3ccc(C)cc3)cc2)nc(OC)n1,30*,26,6,0,4,·,36*,22*
CCCCCOC(=O)C1C2C=C[C@]3(CN(CCCOC)C(=O)C13)O2 (some centres undefined),·,·,·,·,·,8,·,·
O=C1NC(c2ccccc2)C(C(=O)c2cccs2)C(O)(C(F)(F)F)N1 (centres undefined),2,3,1,1,6,·,·,·
c1cc(-c2ccsc2)n2ccnc2c1,56*,5,·,-2,·,·,172*,137*
O=C(Nc1ccc2c(c1)OCO2)c1cnc2n(c1=O)CCS2,0,19,2,0,8,-4,·,·
S=c1[nH]c(-c2ccccc2)cn1/N=C/c1ccncc1,35*,4,1,1,-12,·,49*,42*
Cc1ccc(S(=O)(=O)N2C(c3cccc(C)c3)CC=C(C(=O)O)C2c2ccccc2)cc1 (centres undefined),·,·,·,·,·,12,·,·
Cc1nc2c(C(=O)NCc3ccco3)cnn2c(C)c1Cc1ccc(F)cc1Cl,26,6,-1,2,1,14,·,·
Cc1ccc(OCC(=O)N2CCOCC2)cc1C,2,3,-1,-2,-2,5,·,·
C#CCOc1ccc2c3c(c(=O)oc2c1)CCCC3,46*,-2,-1,-2,-3,2,+,+
CNc1ccccc1C(=O)OC(C)C(=O)Nc1ccc(S(=O)(=O)N2CCCC2)cc1 (centres undefined),39*,-1,-3,1,-8,6,-2,-4
Cc1nn(C)cc1C=NNC(=S)Nc1ccc(Cl)cc1Cl,·,·,·,·,·,8,·,·
O=C1C=C2C=CC3C[C@]2(O1)C1CCCCN31 (some centres undefined),·,·,·,·,·,18,·,·
Cc1ccc2[nH]c3c(NCCCN4CCCC4=O)ncnc3c2c1,39*,6,0,2,8,11,26,27*
COc1ccc2nc(C)cc(SCC(=O)NN=Cc3ccccc3)c2c1,·,·,·,·,·,15,·,·
CCOc1ccc(Oc2c(C=NNC(=O)COc3ccccc3OC)c(C)nn2-c2ccccc2)cc1,·,·,·,·,·,8,·,·
CC(C)(C)C(=O)ON=C(N)c1ccc(Oc2cc(Cl)cc(Cl)c2)c([N+](=O)[O-])c1,·,·,·,·,·,1,·,·
O=C1NC(=S)S/C1=C/c1ccc(OC(=O)c2ccco2)cc1,-9,21,-4,-1,0,·,·,·
CCOc1ccc(/C=N/NC(=O)c2ccc(Cn3cc(Br)cn3)o2)cc1,6,29,-1,0,-6,·,·,·
O=C(CSc1cccc2cccnc12)N1CCCC1,33*,5,1,-1,-18,·,140*,108*
Cc1cc(C)n2ncc(C(=O)NCc3cccnc3)c2n1,42*,-1,-1,-2,-9,·,43*,42*
CN1CCN(c2c(F)cc3c(=O)c(C(=O)O)cn4c3c2SCC4)CC1,28*,15,0,0,-4,·,+,+
CC1=NN(c2ccccc2)C(=O)/C1=C\c1c(C)[nH]n(-c2ccccc2)c1=O,5,14,-3,1,-6,5,·,·
COc1ccc(NC(=O)NNC(=O)c2ccc3ccccc3c2O)cc1OC,36*,9,-2,-4,6,2,·,+
CC(Cc1ccccc1)=NNC(=O)CCCC(=O)NN=C(C)Cc1ccccc1,·,·,·,·,·,0,·,·
N#Cc1ccc(CCc2ccccc2)[nH]c1=O,31*,17,·,1,·,1,2,0
Cc1ccc(Cn2ccc(NC(=O)c3cc(-c4ccc(Cl)cc4)on3)n2)cc1,2,6,-1,0,5,4,·,·
CCCc1cc(=O)[nH]c2nnc(SCC(=O)NC3CCCC3)n12,3,-6,0,-3,-3,4,·,·

# Source: PubChem BioAssay
